According to the supplement of paper PMC10849652:
Of roughly 7,900 targets only a part is listed; those with a hit were picked by preference. About 0.6% of all pairs of compound and target were hits. A number with no mark means an inactive call.

Columns and labels:
Experiment in all cases: log2 fold change, soluble protein after heating vs DMSO (PISA); higher = thermal stabilisation; K562 cells, 10 uM, 30 min; active = over 0.2 and 3.5 SD of the protein, either way, in both replicates (recomputed)
[1] = compound: C1COCCN1CCN2C3=CC=CC=C3N=C2NC(=O)C4=CC(=CC=C4)[N+](=O)[O-] [IRAK-1-4 Inhibitor I]
Procedure, shortened: (§1)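 K562 cells at 2×10^6 cells/mL were treated with 10 μM compound for 30 min. Aliquots were heated for 3 min across 48°C-58°C, pooled, and extracted in PBS with 0.5% NP-40 at 4°C; soluble protein was the supernatant after 21,000xg for 90 min. Soluble protein was quantified by TMTpro 16plex LC-MS/MS with channel sums equalised, and reported as log2 fold change in thermal stability against DMSO controls, with values from duplicates.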

[2] = compound: C=CC(=O)N1CCC[C@@H](n2nc(-c3ccc(Oc4ccccc4)cc3)c3c(N)ncnc32)C1 [ibrutinib]
Procedure, shortened: as §1

[3] = compound: CC(=O)c1cnc2ccc(-c3cc(Cl)c(O)c(Cl)c3)nc2c1N[C@H]1CC[C@H](CN(C)C)CC1
Procedure, shortened: as §1

[4] = compound: CC(C)(C)Cn1c(N)nc2ccc(-c3[nH]c(C(C)(C)C)nc3-c3ccc(F)cc3)nc21 [ralimetinib]
Procedure, shortened: as §1

[5] = compound: CC(C)(O)CC(=O)NCCn1ccc2ncnc(Nc3ccc(Oc4cccc(C(F)(F)F)c4)c(Cl)c3)c21
Procedure, shortened: as §1

[6] = compound: CC(C)C1=C2N=C(C=C(N2N=C1)NCC3=CC=CC=C3)NCCCCCCN
Procedure, shortened: as §1

[7] = compound: CC(C)C[C@@H](C=O)NC(=O)[C@H](CC(C)C)NC(=O)[C@H](CC(C)C)NC(=O)OCc1ccccc1
Procedure, shortened: as §1

[8] = compound: CC(C)N(C[C@H]1O[C@@H](n2cnc3c(N)ncnc32)[C@H](O)[C@@H]1O)[C@H]1C[C@@H](CCc2nc3cc(C(C)(C)C)ccc3[nH]2)C1 [pinometostat]
Procedure, shortened: as §1

[9] = compound: CC1=C(C(CC(=O)N1)C2=CC=C(C=C2)C(F)(F)F)C(=O)NC3=C(C=C4C(=C3)C=NN4)F
Procedure, shortened: as §1

[10] = compound: CC1=C(C2=C(C=C1)C(=O)C3=CC=CC=C3N2CCCN)C
Procedure, shortened: as §1

[11] = compound: CC1=C(C=C(C=C1)NC(=O)C2=CC(=CC=C2)C(C)(C)C#N)NC3=CC4=C(C=C3)N=CN(C4=O)C
Procedure, shortened: as §1

[12] = compound: CC1=C(C=C(C=C1)NC(=O)C2=CC(=CC=C2)N(C)C)NC(=O)C3=CC=C(C=C3)O
Procedure, shortened: as §1

[13] = compound: CC1=CC=C(C=C1)SC2=C3C=C(SC3=CN=C2)C(=O)N
Procedure, shortened: as §1

[14] = compound: CC1=NC(=CC=C1)C2=C(N=C(N2)C(C)(C)C)C3=CC4=NC=CN=C4C=C3
Procedure, shortened: as §1

[15] = compound: CCCCN(Cc1ccc(C(=O)NO)cc1)C(=O)Nc1ccccc1 [Nexturastat A]
Procedure, shortened: as §1

[16] = compound: CCCS(=O)(=O)Nc1ccc(F)c(C(=O)c2c[nH]c3ncc(-c4ccc(Cl)cc4)cc23)c1F [vemurafenib]
Procedure, shortened: as §1

[17] = compound: CCCS(=O)(=O)Nc1ccc(F)c(C(=O)c2c[nH]c3ncc(Cl)cc23)c1F
Procedure, shortened: as §1

[18] = compound: CCCc1cc(C)[nH]c(=O)c1CNC(=O)c1cc(-c2ccnc(N3CCN(C)CC3)c2)cc2c1cnn2C(C)C
Procedure, shortened: as §1

[19] = compound: CCN(CC)Cc1ccc2cc(COC(=O)Nc3ccc(C(=O)NO)cc3)ccc2c1 [givinostat]
Procedure, shortened: as §1

[20] = compound: CCN(CCCOc1ccc2c(Nc3cc(CC(=O)Nc4cccc(F)c4)[nH]n3)ncnc2c1)CCOP(=O)(O)O [barasertib]
Procedure, shortened: as §1

Sequence of UniProt Q14498 (Q14498 whole entry, looked up): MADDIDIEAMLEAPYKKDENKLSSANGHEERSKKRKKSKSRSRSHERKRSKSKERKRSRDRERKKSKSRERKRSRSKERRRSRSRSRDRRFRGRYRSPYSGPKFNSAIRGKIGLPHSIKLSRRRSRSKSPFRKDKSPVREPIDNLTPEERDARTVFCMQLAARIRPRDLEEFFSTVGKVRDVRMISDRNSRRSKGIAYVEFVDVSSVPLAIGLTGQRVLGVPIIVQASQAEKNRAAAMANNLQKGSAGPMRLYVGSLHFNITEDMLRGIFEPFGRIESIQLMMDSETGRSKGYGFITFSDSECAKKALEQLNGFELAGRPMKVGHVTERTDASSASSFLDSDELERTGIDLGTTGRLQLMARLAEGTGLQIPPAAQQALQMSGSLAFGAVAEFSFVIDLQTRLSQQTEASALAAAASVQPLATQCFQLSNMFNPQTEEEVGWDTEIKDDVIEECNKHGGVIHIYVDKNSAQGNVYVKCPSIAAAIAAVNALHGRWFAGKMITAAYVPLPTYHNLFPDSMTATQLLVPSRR
Sequence of UniProt Q99590 (Q99590 whole entry, looked up): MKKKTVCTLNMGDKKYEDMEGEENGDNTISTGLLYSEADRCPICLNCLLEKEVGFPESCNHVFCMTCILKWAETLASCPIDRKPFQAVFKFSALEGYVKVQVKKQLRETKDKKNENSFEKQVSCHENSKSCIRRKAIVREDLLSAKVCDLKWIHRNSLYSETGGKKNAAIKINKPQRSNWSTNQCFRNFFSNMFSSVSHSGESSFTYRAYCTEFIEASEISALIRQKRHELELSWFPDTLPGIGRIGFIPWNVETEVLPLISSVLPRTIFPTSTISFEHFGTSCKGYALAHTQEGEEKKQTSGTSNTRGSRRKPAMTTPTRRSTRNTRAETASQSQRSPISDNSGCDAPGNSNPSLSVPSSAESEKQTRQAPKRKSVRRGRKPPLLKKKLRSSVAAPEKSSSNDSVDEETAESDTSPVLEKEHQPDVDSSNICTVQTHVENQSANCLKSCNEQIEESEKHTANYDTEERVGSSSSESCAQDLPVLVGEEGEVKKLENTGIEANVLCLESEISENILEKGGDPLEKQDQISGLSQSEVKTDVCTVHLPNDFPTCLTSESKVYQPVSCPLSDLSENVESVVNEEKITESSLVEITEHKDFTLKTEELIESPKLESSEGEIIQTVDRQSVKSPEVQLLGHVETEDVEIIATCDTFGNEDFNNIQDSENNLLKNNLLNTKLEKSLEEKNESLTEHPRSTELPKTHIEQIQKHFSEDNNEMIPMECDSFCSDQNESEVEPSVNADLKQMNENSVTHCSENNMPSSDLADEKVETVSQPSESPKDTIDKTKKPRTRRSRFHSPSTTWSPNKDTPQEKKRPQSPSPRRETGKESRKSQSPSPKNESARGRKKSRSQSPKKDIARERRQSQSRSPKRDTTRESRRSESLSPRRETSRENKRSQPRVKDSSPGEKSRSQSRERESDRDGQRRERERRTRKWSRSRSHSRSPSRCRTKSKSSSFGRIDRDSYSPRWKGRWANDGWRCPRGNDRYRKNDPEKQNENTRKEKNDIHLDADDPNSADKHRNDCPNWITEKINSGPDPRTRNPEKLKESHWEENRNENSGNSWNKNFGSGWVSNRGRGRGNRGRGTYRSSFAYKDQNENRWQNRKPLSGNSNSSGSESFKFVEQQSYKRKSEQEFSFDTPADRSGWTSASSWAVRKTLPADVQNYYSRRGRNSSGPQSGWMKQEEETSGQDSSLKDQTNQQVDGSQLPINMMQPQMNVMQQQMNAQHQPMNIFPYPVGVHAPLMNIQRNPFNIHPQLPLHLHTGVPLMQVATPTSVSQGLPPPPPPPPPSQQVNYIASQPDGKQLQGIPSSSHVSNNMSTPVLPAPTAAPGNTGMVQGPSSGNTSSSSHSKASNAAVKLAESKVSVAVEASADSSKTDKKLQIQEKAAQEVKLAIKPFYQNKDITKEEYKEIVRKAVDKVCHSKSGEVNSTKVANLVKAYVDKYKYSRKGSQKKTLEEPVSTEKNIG
Sequence of UniProt Q01974 (Q01974 whole entry, looked up): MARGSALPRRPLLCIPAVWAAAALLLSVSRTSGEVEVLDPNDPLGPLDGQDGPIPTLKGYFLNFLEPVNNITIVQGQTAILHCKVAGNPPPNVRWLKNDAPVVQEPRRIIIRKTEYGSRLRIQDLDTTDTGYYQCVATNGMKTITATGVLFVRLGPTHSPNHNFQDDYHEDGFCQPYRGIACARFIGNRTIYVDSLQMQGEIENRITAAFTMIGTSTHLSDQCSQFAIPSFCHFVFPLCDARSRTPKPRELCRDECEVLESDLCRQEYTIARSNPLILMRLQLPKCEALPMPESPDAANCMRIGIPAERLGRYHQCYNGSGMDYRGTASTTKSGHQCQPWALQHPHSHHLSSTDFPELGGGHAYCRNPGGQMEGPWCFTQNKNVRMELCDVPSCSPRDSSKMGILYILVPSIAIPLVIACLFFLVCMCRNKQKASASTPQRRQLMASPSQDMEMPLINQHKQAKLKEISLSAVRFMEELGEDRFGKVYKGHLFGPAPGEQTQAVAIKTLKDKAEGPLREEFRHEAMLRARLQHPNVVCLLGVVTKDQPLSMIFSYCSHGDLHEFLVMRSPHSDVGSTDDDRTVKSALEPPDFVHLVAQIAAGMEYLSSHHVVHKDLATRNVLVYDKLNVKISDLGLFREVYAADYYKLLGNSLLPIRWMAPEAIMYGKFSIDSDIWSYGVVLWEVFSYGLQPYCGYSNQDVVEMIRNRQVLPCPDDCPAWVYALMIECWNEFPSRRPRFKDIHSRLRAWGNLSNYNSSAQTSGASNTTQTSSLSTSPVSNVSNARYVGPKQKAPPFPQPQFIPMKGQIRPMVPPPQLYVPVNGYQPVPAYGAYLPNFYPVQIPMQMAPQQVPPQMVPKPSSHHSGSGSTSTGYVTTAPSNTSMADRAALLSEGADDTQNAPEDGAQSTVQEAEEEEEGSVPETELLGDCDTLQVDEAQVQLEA
Sequence of UniProt Q96DX4 (Q96DX4 whole entry, looked up): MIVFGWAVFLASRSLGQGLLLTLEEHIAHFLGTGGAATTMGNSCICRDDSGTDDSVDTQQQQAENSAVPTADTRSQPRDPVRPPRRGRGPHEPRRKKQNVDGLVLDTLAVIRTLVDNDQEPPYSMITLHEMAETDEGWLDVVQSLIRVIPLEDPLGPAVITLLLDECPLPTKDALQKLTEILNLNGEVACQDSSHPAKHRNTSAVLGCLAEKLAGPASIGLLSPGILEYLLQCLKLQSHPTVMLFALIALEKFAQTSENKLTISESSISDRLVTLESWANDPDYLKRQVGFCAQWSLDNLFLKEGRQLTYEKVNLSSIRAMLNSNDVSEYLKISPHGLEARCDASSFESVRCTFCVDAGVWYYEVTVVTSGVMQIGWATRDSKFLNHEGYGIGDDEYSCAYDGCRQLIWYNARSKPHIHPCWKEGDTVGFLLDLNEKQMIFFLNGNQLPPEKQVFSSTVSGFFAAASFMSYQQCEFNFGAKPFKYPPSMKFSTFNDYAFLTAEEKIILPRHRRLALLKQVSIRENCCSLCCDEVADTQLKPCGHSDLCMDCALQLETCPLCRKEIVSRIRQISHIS
Sequence of UniProt Q5T160 (Q5T160 whole entry, looked up): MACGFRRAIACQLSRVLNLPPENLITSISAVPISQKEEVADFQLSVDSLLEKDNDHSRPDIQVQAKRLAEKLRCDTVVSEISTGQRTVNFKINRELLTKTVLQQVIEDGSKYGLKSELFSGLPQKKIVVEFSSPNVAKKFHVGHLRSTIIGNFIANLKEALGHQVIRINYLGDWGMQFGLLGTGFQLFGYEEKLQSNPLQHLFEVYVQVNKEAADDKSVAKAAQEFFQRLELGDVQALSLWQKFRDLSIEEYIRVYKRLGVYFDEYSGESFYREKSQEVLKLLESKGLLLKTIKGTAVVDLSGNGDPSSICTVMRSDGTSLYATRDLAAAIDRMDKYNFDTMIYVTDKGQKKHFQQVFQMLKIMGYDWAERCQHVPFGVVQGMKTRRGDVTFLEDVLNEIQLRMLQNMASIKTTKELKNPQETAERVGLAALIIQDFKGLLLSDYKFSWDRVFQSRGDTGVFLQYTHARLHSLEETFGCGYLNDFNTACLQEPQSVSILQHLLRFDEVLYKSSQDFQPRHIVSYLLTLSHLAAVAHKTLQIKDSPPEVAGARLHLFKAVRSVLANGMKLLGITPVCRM
Sequence of UniProt Q9H4A4 (Q9H4A4 whole entry, looked up): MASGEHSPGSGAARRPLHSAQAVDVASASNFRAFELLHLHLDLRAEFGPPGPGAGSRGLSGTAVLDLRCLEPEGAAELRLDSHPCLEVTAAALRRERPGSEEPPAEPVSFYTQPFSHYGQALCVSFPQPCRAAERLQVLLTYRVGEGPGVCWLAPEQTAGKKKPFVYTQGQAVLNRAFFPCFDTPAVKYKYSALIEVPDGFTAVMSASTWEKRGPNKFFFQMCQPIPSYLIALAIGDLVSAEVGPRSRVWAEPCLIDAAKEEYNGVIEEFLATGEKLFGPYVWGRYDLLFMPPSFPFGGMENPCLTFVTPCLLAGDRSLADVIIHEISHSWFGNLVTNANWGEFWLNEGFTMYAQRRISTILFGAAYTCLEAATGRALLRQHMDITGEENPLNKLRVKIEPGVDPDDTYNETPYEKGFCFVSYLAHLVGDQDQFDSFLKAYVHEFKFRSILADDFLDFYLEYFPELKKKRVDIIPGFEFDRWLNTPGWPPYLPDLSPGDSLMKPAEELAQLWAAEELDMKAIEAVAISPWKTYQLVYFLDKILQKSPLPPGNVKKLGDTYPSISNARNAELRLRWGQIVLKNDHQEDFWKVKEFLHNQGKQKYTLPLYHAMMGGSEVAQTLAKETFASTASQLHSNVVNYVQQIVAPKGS
Sequence of UniProt P35244 (P35244 whole entry, looked up): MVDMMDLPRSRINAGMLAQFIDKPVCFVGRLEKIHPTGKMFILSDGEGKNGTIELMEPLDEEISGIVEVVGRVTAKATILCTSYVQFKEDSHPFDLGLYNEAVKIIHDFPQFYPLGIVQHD
Sequence of UniProt Q8N5L8 (Q8N5L8 whole entry, looked up): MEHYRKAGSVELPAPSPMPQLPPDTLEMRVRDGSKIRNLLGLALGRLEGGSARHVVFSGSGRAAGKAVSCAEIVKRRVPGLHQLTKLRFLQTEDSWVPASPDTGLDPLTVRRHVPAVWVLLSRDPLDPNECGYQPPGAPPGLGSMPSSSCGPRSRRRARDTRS

Target	log2 fold change [1]	log2 fold change [2]	log2 fold change [3]	log2 fold change [4]	log2 fold change [5]	log2 fold change [6]	log2 fold change [7]	log2 fold change [8]	log2 fold change [9]	log2 fold change [10]	log2 fold change [11]	log2 fold change [12]	log2 fold change [13]	log2 fold change [14]	log2 fold change [15]	log2 fold change [16]	log2 fold change [17]	log2 fold change [18]	log2 fold change [19]	log2 fold change [20]
RPS20 isoform 2 (UniProt P60866)	-0.103	0.012	0.02	0.041	0.046	-0.03	0.012	0.123	0.195	-0.368 (active)	0.056	0.021	-0.049	-0.077	0.112	-0.117	-0.068	0.008	-0.032	-0.063
RNF167 (UniProt Q9H6Y7)	-0.001	0.015	0.039	-0.018	-0.025	-0.047	-0.009	0.015	0.064	0	0.037	0.008	-0.041	0.037	-0.059	0.031	-0.06	-0.096	0.005	0.018
ROR2 (UniProt Q01974)	-0.003	-0.014	-0.72 (active)	0.045	-0.058	-0.018	-0.001	0.045	-0.059	0.115	0.022	-0.061	0.001	-0.009	-0.109	0.018	0.007	0.078	0.033	0.003
RB1CC1 (UniProt Q8TDY2)	0.092	0.094	0.045	0.089	-0.11	0.045	0.03	-0.023	-0.015	0.041	-0.061	-0.005	0.025	-0.031	0.161	-0.022	-0.034	0.147	0.102	-0.008
RNPEP (UniProt Q9H4A4)	-0.004	-0.018	0.02	0.011	-0.055	-0.182	-0.021	0.018	0.004	0.137	0.032	-0.024	0.002	0.023	-0.023	0.058	0.052	-0.013	-0.112	0.036
RARS2 (UniProt Q5T160)	0.053	0.003	-0.012	-0.039	-0.081	-0.214	-0.061	-0.032	-0.011	-0.007	0.018	0.033	0.056	0.029	-0.027	0.019	0.05	-0.014	-0.037	0.017
RPA3 (UniProt P35244)	0.02	0.029	0.016	0.038	-0.097	-0.025	-0.137	0.016	0.063	0.129	0.076	-0.059	0.111	0.014	0.091	0.298 (active)	0.053	-0.044	-0.109	0.066
RETSAT (UniProt Q6NUM9)	-0.09	0.042	0.01	0.012	0.178	-0.048	-0.007	-0.012	-0.037	0.059	0.014	0.025	0.088	-0.037	-0.003	-0.03	-0.077	-0.091	0.31	0.009
SH3GLB2 (UniProt Q9NR46)	0.028	0.004	-0.047	0.033	0.028	-0.27 (active)	0.066	-0.004	0.001	-0.021	0.047	-0.052	0.025	0.033	-0.064	0.058	0.058	0.021	0.049	0.051
RSPRY1 (UniProt Q96DX4)	0.018	0.027	0.02	-0.019	-0.036	0	0.079	-0.048	0.033	-0.066	0.106	-0.026	-0.183	-0.035	-0.021	0.034	-0.031	-0.107	-0.007	-0.004
RNASEH2A (UniProt O75792)	0	0.008	-0.07	-0.08	-0.029	-0.122	0.074	-0.003	0.001	0.042	-0.023	-0.018	0.022	0.046	0.142	-0.102	-0.024	-0.063	0.046	0.039
RPP25L (UniProt Q8N5L8)	-0.102	0.021	-0.004	0.049	-0.015	-0.293	0.035	-0.002	-0.014	-0.288 (active)	-0.028	-0.015	0.036	0.02	-0.01	-0.034	-0.035	-0.048	-0.073	-0.025
RPS16 (UniProt P62249)	-0.137	0.036	0.054	0.032	0.011	-0.02	0.035	0.102	0.057	-0.6 (active)	0.028	-0.016	-0.087	-0.035	0.11	-0.073	-0.103	0.337	-0.046	-0.053
RBM39 (UniProt Q14498)	-0.193	0	-0.497 (active)	0.044	-0.028	-0.267	0.043	0.042	-0.022	0.104	-0.035	0	-0.011	0.071	0.043	0.084	0.083	0.034	0.131	0.012
SCAF11 (UniProt Q99590)	0.076	0.099	0.714 (active)	0.166	-0.084	0.134	0.213	0.157	-0.036	0.112	-0.089	0.154	-0.079	-0.275	0.003	-0.158	-0.031	0.035	-0.034	0.165
RBIS (UniProt Q8N0T1)	-0.038	0.019	-0.109	-0.021	0.083	-0.001	0.281 (active)	0.044	0.066	-0.478 (active)	-0.099	-0.011	-0.055	0.023	-0.012	-0.002	-0.063	-0.074	-0.02	-0.009
